Usually residual activity stands for the signal under treatment as a percentage of the control signal.

Experiment [1] deals with Focal adhesion kinase 1 (Homo sapiens) (UniProt Q05397). The settings on record: at 10 µM.
For experiment [2], the target named is Fibroblast growth factor receptor 1 (Homo sapiens) (UniProt P11362). The settings on record: at 1 µM.
The target is the same in experiment [3]. The settings on record: at 10 µM.
Experiment [4] addresses Fibroblast growth factor receptor 2 (Homo sapiens) (UniProt P21802). The following applies: at 1 µM.
Experiment [5] has the same target. The settings on record: at 10 µM.
Experiment [6] has as its target Fibroblast growth factor receptor 3 (Homo sapiens) (UniProt P22607). The settings on record: at 1 µM.
The target is the same in experiment [7]. The following applies: at 10 µM.
Experiment [8] deals with Fibroblast growth factor receptor 4 (Homo sapiens) (UniProt P22455). The settings on record: at 1 µM.
For experiment [9] the target is unchanged. The following applies: at 10 µM.
In experiment [10] the target is Tyrosine-protein kinase Fer (Homo sapiens) (UniProt P16591). The following applies: at 1 µM.
Experiment [11] has the same target. The following applies: at 10 µM.
The target of experiment [12] is Tyrosine-protein kinase Fes/Fps (Homo sapiens) (UniProt P07332). The following applies: at 1 µM.
Experiment [13] has the same target. The settings on record: at 10 µM.
For experiment [14], the target named is Tyrosine-protein kinase Fgr (Homo sapiens) (UniProt P09769). The following applies: at 1 µM.
Experiment [15] has the same target. The settings on record: at 10 µM.
Experiment [16] deals with Vascular endothelial growth factor receptor 1 (Homo sapiens) (UniProt P17948). The settings on record: at 1 µM.
Experiment [17] shares this target. The following applies: at 10 µM.
For experiment [18], the target named is Receptor-type tyrosine-protein kinase FLT3 (Homo sapiens) (UniProt P36888). The following applies: at 1 µM.
Experiment [19] shares this target. The settings on record: at 10 µM.
Experiment [20] has as its target Vascular endothelial growth factor receptor 3 (Homo sapiens) (UniProt P35916). The settings on record: at 1 µM.

Fibroblast growth factor receptor 2 (Homo sapiens), sequence (P21802 22-821 limits assumed): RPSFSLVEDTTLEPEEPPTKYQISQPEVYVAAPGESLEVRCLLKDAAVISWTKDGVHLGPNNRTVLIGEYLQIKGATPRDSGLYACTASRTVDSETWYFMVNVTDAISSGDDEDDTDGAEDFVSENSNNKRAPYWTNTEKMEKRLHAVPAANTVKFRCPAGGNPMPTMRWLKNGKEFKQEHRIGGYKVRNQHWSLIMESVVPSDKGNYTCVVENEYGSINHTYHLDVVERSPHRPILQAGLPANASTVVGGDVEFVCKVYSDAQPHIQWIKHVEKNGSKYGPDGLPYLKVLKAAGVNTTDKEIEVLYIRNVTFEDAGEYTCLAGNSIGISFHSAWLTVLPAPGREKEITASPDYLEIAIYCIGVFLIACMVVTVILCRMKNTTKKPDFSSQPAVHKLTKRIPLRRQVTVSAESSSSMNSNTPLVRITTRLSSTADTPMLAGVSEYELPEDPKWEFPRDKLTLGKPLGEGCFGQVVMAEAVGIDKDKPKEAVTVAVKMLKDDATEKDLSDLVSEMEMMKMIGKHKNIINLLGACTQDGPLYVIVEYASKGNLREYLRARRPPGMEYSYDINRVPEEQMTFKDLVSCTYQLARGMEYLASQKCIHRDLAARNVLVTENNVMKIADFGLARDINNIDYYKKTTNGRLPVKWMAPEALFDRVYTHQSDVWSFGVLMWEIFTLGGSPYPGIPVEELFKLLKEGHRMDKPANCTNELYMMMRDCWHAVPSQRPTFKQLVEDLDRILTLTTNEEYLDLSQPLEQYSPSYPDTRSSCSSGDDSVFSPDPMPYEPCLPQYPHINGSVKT
Vascular endothelial growth factor receptor 3 (Homo sapiens), sequence (P35916 whole entry): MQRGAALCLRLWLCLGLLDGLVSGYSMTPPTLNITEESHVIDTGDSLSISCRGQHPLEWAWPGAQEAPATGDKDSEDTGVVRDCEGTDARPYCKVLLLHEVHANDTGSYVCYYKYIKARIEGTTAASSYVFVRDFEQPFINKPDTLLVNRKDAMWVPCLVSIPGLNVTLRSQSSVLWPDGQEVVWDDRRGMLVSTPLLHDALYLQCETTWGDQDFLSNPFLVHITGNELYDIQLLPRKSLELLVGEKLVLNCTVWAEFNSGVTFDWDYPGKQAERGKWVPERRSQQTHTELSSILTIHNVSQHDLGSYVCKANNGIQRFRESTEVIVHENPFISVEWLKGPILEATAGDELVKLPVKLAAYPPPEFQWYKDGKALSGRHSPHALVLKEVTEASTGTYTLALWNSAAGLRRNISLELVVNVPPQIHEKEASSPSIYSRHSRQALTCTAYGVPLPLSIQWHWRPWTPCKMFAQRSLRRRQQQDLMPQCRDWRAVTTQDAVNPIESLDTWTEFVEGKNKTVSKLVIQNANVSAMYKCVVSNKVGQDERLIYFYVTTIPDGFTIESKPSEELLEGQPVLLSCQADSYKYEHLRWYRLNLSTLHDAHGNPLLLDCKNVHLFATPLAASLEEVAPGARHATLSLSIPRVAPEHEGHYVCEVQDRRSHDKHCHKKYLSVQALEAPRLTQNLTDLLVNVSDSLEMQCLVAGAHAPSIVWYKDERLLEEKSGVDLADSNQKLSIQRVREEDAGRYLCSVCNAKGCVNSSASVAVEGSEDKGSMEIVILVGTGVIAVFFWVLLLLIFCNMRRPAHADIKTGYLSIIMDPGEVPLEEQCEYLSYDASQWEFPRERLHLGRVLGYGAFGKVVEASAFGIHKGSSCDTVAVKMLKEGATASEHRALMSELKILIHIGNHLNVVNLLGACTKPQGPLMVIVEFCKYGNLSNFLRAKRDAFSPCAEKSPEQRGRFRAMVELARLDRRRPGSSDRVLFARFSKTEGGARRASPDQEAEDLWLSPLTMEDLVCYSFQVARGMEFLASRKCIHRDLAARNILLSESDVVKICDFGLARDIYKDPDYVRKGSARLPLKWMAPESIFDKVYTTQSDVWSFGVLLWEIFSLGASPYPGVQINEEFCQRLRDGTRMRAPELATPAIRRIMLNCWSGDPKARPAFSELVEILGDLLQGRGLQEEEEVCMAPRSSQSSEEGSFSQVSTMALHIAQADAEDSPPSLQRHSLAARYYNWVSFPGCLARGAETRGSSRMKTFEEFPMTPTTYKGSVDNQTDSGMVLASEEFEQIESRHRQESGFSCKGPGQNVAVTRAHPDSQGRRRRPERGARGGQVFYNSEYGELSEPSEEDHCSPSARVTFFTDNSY
Focal adhesion kinase 1 (Homo sapiens), sequence (Q05397 2-1052 limits assumed): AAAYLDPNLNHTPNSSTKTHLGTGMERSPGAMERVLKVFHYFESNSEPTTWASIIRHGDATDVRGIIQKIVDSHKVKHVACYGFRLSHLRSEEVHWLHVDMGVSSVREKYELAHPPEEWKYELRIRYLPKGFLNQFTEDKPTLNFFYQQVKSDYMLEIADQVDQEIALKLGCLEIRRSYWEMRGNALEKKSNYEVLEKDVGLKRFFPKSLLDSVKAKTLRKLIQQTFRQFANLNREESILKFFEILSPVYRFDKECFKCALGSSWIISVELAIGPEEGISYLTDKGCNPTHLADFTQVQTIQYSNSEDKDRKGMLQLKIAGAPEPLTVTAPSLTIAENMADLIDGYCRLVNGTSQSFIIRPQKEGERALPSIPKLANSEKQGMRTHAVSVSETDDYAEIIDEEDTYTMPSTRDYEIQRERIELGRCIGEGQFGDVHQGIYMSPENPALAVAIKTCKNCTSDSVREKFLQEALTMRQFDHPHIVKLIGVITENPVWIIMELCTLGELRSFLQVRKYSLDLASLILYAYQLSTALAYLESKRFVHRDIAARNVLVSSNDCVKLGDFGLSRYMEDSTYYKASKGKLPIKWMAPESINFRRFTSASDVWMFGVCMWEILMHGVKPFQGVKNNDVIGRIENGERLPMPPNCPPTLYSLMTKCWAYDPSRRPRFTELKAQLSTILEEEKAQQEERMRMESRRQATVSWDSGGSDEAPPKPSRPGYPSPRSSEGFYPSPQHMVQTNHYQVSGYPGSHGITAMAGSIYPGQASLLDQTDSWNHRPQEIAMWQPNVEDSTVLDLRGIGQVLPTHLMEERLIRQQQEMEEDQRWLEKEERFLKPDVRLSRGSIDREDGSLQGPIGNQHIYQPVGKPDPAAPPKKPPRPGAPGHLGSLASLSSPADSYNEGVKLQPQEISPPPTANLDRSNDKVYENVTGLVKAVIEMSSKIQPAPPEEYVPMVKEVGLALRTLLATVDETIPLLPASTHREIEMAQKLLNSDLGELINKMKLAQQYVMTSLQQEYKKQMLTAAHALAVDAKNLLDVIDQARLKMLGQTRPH
Fibroblast growth factor receptor 1 (Homo sapiens), sequence (P11362 22-822 limits assumed): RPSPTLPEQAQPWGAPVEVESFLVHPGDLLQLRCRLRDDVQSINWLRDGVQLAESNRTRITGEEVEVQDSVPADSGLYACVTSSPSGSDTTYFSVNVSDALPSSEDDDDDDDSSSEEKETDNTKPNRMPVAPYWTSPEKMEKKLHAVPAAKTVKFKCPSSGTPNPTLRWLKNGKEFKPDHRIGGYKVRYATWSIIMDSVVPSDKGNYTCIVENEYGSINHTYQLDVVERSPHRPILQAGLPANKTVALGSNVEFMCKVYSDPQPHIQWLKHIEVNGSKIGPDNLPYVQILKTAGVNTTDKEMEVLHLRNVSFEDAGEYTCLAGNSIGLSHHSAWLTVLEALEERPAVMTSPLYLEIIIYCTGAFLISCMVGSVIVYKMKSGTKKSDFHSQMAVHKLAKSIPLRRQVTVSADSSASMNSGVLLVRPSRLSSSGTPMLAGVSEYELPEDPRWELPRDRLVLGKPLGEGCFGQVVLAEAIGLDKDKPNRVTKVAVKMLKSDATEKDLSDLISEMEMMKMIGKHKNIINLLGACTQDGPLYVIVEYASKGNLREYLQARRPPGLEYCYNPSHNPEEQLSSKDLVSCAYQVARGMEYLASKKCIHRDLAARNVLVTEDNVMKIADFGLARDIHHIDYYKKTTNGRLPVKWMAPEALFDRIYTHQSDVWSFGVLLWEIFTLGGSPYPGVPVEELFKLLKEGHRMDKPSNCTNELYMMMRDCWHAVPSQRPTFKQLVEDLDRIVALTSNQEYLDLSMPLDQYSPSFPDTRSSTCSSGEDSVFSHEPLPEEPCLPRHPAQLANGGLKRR
Tyrosine-protein kinase Fer (Homo sapiens), sequence (P16591 whole entry, looked up): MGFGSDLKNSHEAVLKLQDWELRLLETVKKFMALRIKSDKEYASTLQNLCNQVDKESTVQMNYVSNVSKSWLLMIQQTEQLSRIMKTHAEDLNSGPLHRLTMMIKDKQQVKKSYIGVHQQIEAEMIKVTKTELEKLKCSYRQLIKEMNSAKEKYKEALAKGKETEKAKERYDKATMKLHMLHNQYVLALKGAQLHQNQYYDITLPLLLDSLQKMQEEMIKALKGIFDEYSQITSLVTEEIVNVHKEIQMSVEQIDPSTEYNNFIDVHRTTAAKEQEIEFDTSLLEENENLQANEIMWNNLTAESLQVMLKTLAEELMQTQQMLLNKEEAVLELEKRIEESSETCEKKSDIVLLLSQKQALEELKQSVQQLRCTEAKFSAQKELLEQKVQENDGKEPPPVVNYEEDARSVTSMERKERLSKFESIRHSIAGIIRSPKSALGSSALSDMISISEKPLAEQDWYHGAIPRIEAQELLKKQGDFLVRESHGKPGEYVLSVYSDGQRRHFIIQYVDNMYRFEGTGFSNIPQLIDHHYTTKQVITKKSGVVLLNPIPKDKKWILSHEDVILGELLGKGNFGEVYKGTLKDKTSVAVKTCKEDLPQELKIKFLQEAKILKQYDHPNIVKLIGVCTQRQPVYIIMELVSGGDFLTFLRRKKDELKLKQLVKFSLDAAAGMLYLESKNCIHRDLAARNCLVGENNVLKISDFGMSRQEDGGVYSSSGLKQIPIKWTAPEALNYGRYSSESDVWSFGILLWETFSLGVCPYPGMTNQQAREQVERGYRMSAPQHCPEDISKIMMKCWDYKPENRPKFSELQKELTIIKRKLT

For the molecule `CNc1cc2c(Nc3cccc(Br)c3)ncnc2cn1`, the residual activity in [1] stood at 82%; in [2] it was 102%; in experiment [3], 66%; in experiment [4], 89%; in experiment [5] it was 88%; in [6] it was 90%. The residual activity in experiment [7] was 100%; in [8] it was 109%; in experiment [9], 86%; in experiment [10] it was 105%; in experiment [11], 90%; in experiment [12], 116%. Also, the residual activity came to 92% in experiment [13]; 73% in experiment [14]; 60% in [15]; 87% in experiment [16]; 58% in experiment [17]; 119% in [18]. Further, the residual activity in [19] is 107%; in experiment [20], 87%.
Take `Cn1nc2c3c(cccc31)C(=O)c1ccccc1-2`: the residual activity was found to be 65% in experiment [1]; 110% in experiment [2]; 66% in experiment [3]; 103% in experiment [4]; 76% in experiment [5]; 112% in experiment [6]. Moreover, the residual activity was determined as 77% in experiment [7]; 90% in [8]; 88% in [9]; 87% in [10]; 76% in [11]; 98% in [12]. In addition, the residual activity in experiment [13] turned out to be 94%; in [14], 98%; in experiment [15], 89%; in experiment [16] it was 75%; in experiment [17], 52%; in [18], 50%. The figures for the residual activity in [19] and in [20] were 20% and 57%, respectively.
On to `CCN(CC)C(=O)c1ccc(Nc2nc(OCC3CCCCC3)c3nc[nH]c3n2)cc1`, for which the residual activity was 12% in [1]; 40% in [2]; 2% in experiment [3]; 56% in experiment [4]; 9% in [5]; 49% in experiment [6]. Further, the residual activity was found to be 4% in [7]; 53% in experiment [10]; 6% in experiment [11]; 61% in experiment [12]; 9% in experiment [13]; 55% in experiment [14]. Besides, the residual activity in experiment [15] came to 7%; in [16], 33%; in [17], 2%; in [18], 5%; in experiment [19], 1%; in experiment [20], 0%.
Regarding `CN(C)CCCn1cc(C2=C(c3c[nH]c4ccccc34)C(=O)NC2=O)c2ccccc21`, the residual activity turned out to be 37% in experiment [1]; 50% in experiment [2]; 3% in experiment [3]; 88% in experiment [4]; 33% in experiment [5]; 29% in experiment [7]. The residual activity in experiment [8] amounted to 121%; in experiment [9] it was 70%; in experiment [10], 113%; in experiment [11], 81%; in experiment [12] it was 125%; in [13], 14%. The residual activity in [15] is 55%.
As to `Nc1n[nH]c2nnc(-c3c(-c4ccccc4)nn4ccccc34)cc12`, the residual activity turned out to be 83% in experiment [1]; 110% in experiment [2]; 61% in [3]; 98% in [4]; 83% in experiment [5]; 102% in experiment [7]. Besides, the residual activity in [8] was found to be 101%; in [9], 94%; in experiment [10] it was 95%; in experiment [11] it was 66%; in experiment [12] it was 85%; in [13] it was 86%. Moreover, the residual activity in experiment [14] amounted to 86%; in experiment [15], 50%; in experiment [16], 71%; in experiment [17] it was 23%; in experiment [18], 72%; in [19] it was 22%. In addition, the residual activity in [20] turned out to be 76%.
As for `CO[C@H]1[C@@H](OC)C[C@H](C)[C@@H](OC)C2=CC(=O)C=C(NC(=O)/C(C)=C/C=C/[C@H](OC)[C@@H](OC(N)=O)/C(C)=C/[C@@H]1C)C2=O`, the residual activity in [1] is 91%; in [2] it was 82%; in [3], 93%; in [4] it was 104%; in experiment [5] it was 105%; in experiment [6] it was 112%. Moreover, the residual activity in [7] worked out at 102%; in [8], 109%; in [9], 94%; in experiment [10], 110%; in [11], 99%; in [12], 111%. For the same molecule, the residual activity in experiment [14] turned out to be 99%; in experiment [15] it was 100%; in experiment [16], 86%; in [17], 95%; in [18] it was 85%; in [19] it was 76%. Further, the residual activity in experiment [20] is 92%.
As to `COc1cc2ncnc(Nc3ccc(Oc4ccccc4)cc3)c2cc1OC`, the residual activity came to 71% in [1]; 48% in experiment [3]; 65% in experiment [4]; 33% in [5]; 78% in experiment [6]; 54% in experiment [7]. Moreover, the residual activity in experiment [8] was 121%; in experiment [9], 109%; in [10], 110%; in [11], 76%; in [12] it was 102%; in experiment [13] it was 90%. In addition, the residual activity amounted to 7% in experiment [14]; 2% in [15]; 18% in experiment [16]; 4% in experiment [17]; 39% in experiment [18]; 11% in experiment [19]. Also, the residual activity in [20] amounted to 7%.
Turning to `Cc1cccc(-c2[nH]c(C(C)(C)C)nc2-c2ccc3c(c2)OCO3)n1`, the residual activity was determined as 95% in [1]; 95% in [5]; 129% in [7]; 87% in [13]; 88% in experiment [15]; 86% in [16]. For the same molecule, the residual activity in [17] was 84%; in [19] it was 87%; in [20], 99%.
Turning to `CC(=O)O/N=C1\C(=C2\C(=O)Nc3cc(Br)ccc32)Nc2ccccc21`, the residual activity in [1] turned out to be 59%; in experiment [2], 17%; in [3], 0%; in [4], 73%; in [5], 18%; in experiment [6], 84%. Also, the residual activity turned out to be 22% in experiment [7]; 69% in experiment [9]; 94% in experiment [10]; 92% in experiment [11]; 107% in experiment [12]; 97% in experiment [13]. The residual activity in experiment [14] was 10%; in [15], -1%; in experiment [16] it was 24%; in [17] it was 1%; in [18], 3%; in experiment [19] it was 0%. For the same molecule, in experiment [20], the residual activity is 2%.
Consider `COc1ccc(C(=O)Nc2sc3c(c2C(N)=O)CCCC3)cc1OC`, for which the residual activity in experiment [1] came to 78%; in [2], 87%; in [3], 118%; in experiment [4], 86%; in experiment [5], 99%; in [6], 104%. In addition, the residual activity was determined as 109% in experiment [7]; 107% in experiment [8]; 99% in experiment [9]; 108% in [10]; 91% in experiment [11]; 123% in experiment [12]. Further, the residual activity in experiment [14] stood at 110%; in experiment [15], 93%; in experiment [16], 72%; in experiment [17], 81%; in [18], 32%; in [19], 35%. Further, the residual activity in experiment [20] stood at 10%.
Turning to `CO[C@@H]1[C@H](N(C)C(=O)c2ccccc2)C[C@H]2O[C@]1(C)n1c3ccccc3c3c4c(c5c6ccccc6n2c5c31)C(=O)NC4`, the residual activity in experiment [1] was 37%; in experiment [2] it was 5%; in experiment [3], -4%; in experiment [4], 21%; in experiment [5], 7%; in experiment [6] it was 34%. Moreover, the residual activity in experiment [7] amounted to 19%; in [8], 71%; in [9], 41%; in experiment [10], 26%; in experiment [11] it was 14%; in experiment [12], 15%. Besides, the residual activity in experiment [13] was 9%; in [14], 7%; in experiment [15] it was 4%; in experiment [16] it was 4%; in experiment [17], 1%; in [20], 1%.
Consider `c1ccc(-c2n[nH]cc2-c2ccnc3ccccc23)nc1`, for which the residual activity in [2] came out at 80%; in experiment [3], 72%; in experiment [4], 101%; in experiment [5], 97%; in experiment [12], 107%; in experiment [13], 80%. The residual activity was 90% in [14]; 51% in [15]; 36% in experiment [16]; 7% in [17]; 48% in experiment [18]; 23% in experiment [19]. For the same molecule, the residual activity in experiment [20] was found to be 37%.
On to `CC(=O)c1ccc(N2CCOCC2)cc1O`, for which the residual activity in experiment [1] worked out at 94%; in experiment [2], 97%; in experiment [6], 98%; in experiment [7], 128%; in [12] it was 133%; in [13], 94%. For the same molecule, the residual activity in [14] was determined as 110%; in experiment [15], 102%; in experiment [16] it was 106%; in experiment [17], 97%; in experiment [18] it was 102%; in [19], 86%. Further, in [20], the residual activity was found to be 93%.
